High-throughput results: PubChem, National Center for Advancing Translational Sciences (NCATS)
Rows were chosen to be rich in hits. Some 11% of all compounds tested hit in one or more screens of this group.
HEK293 tox – cytotoxic compounds in HEK 293 cells. HEK 293 viability, ATP luminescence (CellTiter-Glo), 48-72 h. Potency, µM (top dose mostly 115 µM), inactives show top-dose activity change, negative = cytotoxicity, hits mostly inhibitors. hit rate 6.6% among 94,000. AID 1345083; note: nearly all actives have a fitted effect of over 60% in size
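Cells seeded first (HEK 293, 250 cells/well), then compound added by pintool. Incubation ran 48 or 72 hr at 37 degree Celsius. CellTiter-Glo was added and luminescence imaged after 10 min at room temperature.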
NPR1 antag – human Npr1 receptor antagonism. hit rate 1.6% among 76,000. Potency, µM (series often up to 46.3 µM), without a hit: top-dose activity change, negative = inhibition, hits mostly inhibitors. HEK293 hNpr1 GloSensor cGMP, ANP-stimulated luminescence. P16066; calls by dose curve; note: nearly all actives have a fitted effect of over 60% in size
Target sequence (P16066 whole entry, looked up): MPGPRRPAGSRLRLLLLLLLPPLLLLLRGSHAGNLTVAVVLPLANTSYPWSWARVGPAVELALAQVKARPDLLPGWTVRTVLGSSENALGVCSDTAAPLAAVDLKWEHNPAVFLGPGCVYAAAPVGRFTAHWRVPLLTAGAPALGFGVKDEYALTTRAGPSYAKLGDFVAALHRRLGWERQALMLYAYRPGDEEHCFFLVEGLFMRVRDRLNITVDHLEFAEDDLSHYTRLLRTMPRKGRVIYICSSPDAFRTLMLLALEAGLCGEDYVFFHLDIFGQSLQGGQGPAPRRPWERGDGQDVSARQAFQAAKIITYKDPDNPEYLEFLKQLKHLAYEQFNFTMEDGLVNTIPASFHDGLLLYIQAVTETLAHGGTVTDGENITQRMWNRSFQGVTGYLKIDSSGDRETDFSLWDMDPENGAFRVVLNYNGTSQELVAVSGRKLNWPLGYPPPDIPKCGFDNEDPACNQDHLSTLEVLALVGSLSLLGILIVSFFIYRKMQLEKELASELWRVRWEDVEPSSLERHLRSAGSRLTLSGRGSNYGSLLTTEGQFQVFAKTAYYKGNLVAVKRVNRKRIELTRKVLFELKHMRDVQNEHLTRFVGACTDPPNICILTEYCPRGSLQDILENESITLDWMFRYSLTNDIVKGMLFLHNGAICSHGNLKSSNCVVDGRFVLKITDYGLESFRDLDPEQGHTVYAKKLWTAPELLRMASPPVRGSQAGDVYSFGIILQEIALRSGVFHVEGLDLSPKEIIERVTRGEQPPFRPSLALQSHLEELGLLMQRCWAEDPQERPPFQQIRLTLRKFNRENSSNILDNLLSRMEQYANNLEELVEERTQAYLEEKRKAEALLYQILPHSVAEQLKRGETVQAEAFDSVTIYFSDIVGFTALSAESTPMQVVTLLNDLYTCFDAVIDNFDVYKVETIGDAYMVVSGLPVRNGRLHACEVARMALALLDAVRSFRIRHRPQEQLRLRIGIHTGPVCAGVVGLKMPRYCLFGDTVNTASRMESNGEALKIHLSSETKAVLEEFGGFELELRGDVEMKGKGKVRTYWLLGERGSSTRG
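HEK293 cells stably expressing human Npr1 and cGMP GloSensor pGS-40F, loaded 2 h with 2% GloSensor reagent, given compound 30 min at room temperature. Luminescence read before and 20 min after 0.1 nM hNppA.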
3T3 cytotox – NIH 3T3 cell cytotoxicity; NIH 3T3 viability, CellTiter-Glo ATP luminescence, 48-72 h; Potency, µM (top dose mostly 96.7 µM), without a hit: at the highest dose activity change, negative = cytotoxicity, usual class: inhibitors; hit rate 4.3% among 94,000; AID 1345082; note: nearly all actives have a fitted effect of over 55% in size
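Cytotoxicity was measured by CellTiter-Glo ATP luminescence after 48 or 72 h compound exposure at 37 °C. Mouse NIH 3T3 fibroblasts were seeded at 400 cells/well and dosed by 23 nL pin transfer.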
Luciferase inh – inhibitors of firefly (Photinus pyralis) luciferase | P08659 | purified P. pyralis luciferase, luminescence, biochemical | Potency, µM (titrated, usually from 115 µM), usual class: inhibitors | hit rate 2.5% among 76,000 | AID 1347043; note: nearly all actives have a fitted effect of over 65% in size
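Purified 10nM P. pyralis luciferase with 10uM D-luciferin and 10uM ATP in 50mM Tris acetate pH 7.5, 10mM Mg acetate, 0.01% Tween-20, 0.05% BSA. qHTS titration; luminescence read by CCD imager.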
* marks the source's active call; other numbers are inactive results; i = inactive; ? = inconclusive; nt = not tested or not shown; [ ] = another dose, or the depositor's remark. Unless noted, calls come from the whole dose curve; as a rule, active = well fitted curve in the direction sought with a large enough effect; inconclusive = small, poorly fitted or top-dose-only effect, or another doubt; inactive = no such curve, though single readings can be large; an effect the other way counts as inactive or inconclusive. % is set by controls: 0 for no effect and ±100 for the full control effect; potency is the fitted concentration of half-maximal effect.

SMILES	HEK293 tox	NPR1 antag	3T3 cytotox	Luciferase inh
O=C(NCC1CC1)C1CCCCN1Cc1ccc(-c2cccs2)cc1 (stereo not drawn)	?	nt	18µM*	nt
FC(F)(F)c1ccc(N2C3CCC2CN(Cc2ccc(-c4cccs4)cc2)C3)cc1	2%	0%	-19%	i
CCc1cc(CN(C)C(=O)c2oc3cc(OC)ccc3c2C)on1	?	4%	?	i
COc1ccc(C)cc1NC(=O)N1CCC(OC2CCN(Cc3ccccc3)CC2)CC1	-8%	-19%	-25%	i
O=C(NC1CCN(c2cc(-c3ccc(F)cc3)[nH]n2)C1)c1cccnc1 (stereo not drawn)	?	-13%	?	i
COCCNC(=O)c1cccc(-c2ccc(OC)nn2)c1	-14%[172 µM]	nt	-23%[138 µM]	nt
O=C(Cc1ccsc1)N1CC(c2noc(COc3ccccc3)n2)C1	?	-9%	-21%	i
O=C(c1ccc(-c2cccs2)cc1)N1CCC(N[S+](=O)([O-])c2ccccc2)CC1	45µM*	nt	?	nt
COc1ccccc1CCN1Cc2cc(NC(=O)Cc3cccs3)ccc2OC(C)C1=O (stereo not drawn)	?	-17%	?	i
COc1ccc(-c2[nH]nc3ncc(-c4cccnc4)nc23)c(C)c1	?	2%[70.6 µM]	28µM*	i
CN(Cc1ccccc1)Cc1cn([C@H]2CO[C@H]3[C@@H]2OC[C@@H]3NC(=O)Nc2ccc(Oc3ccccc3)cc2)nn1	-28%	-20%	-13%	i
CCn1nc(C)c(CCNC(=O)c2cccc(C3CCNC3)c2)c1C (stereo not drawn)	i	2%	-1%	i
O=C(NCCc1cnc[nH]1)c1cc(-c2ccccc2F)cc2c1OCCN2Cc1cccnc1	?	-15%	?	i
Cc1cccc2c(C3CCN(S(=O)(=O)c4c(Cl)cccc4Cl)CC3)c[nH]c12	?	-1%	?	i
O=C(c1nnc(COc2ccc(F)c(F)c2)n1-c1ccccc1)N1CCC[C@@H]1c1cccc(F)c1	?	-11%	10µM*	i
CCCc1noc(-c2cn(C3CCN(C(=O)c4cccc(F)c4)CC3)nn2)n1	-13%	0%	35µM*	i
COc1ccc(Nc2ccnc(N3CCC(NC(=O)Nc4ccc(Cl)cc4)CC3)n2)cc1	20µM*	nt	32µM*	nt
O=C(c1ccccc1F)N1CCC(C(=O)N2CCCC2c2nc3ccncc3[nH]2)CC1 (stereo not drawn)	5%	nt	-2%	nt
C=CCOc1cccc(C(=O)N2CCC(Cc3ccc(OC)cc3)(C(=O)OCC)CC2)c1	?	-3%	?	i
O=C(CC[C@@H]1CNC(=O)[C@@H]2C[C@H](NCc3ccccn3)CN12)NCc1ccccc1	71µM*	0%[70.6 µM]	56µM*	i
Cc1ccc(NC(=O)C2CCCN(c3ccnc4ccnn34)C2)cc1 (stereo not drawn)	35µM*	nt	?	nt
O=C(c1ccccn1)N1C[C@@H]2C[C@H](C1)c1ccc(NS(=O)(=O)Cc3ccccc3)c(=O)n1C2	-14%	4%	i	i
CC1=C[C@@H](CNC(=O)C2CCCCC2)[C@H](C(C)C)C[C@H]1Cc1nc2ccccc2n1C	32µM*	?	32µM*	i
COCCOc1ccc2c(n1)CCN(C(=O)c1ccc(C(C)C)cc1)C2	?	-7%	?	16µM*
COCCNC(=O)c1nc2sccn2c1-c1cccc(C#N)c1	3%[172 µM]	nt	-16%[138 µM]	nt
SMILES	HEK293 tox	NPR1 antag	3T3 cytotox	Luciferase inh
Cc1cc(C)cc(C(=O)N2CCCN(C)c3ccccc32)c1	40µM*	-1%	?	i
CC1(C(=O)NCc2cccnc2)CCCc2cnc(Nc3ccccc3F)nc21 (stereo not drawn)	?	2%[70.6 µM]	?	i
O=C1CCN(CC(O)COc2ccccc2)c2ccccc2CN1C1CC1 (stereo not drawn)	40µM*	nt	?	nt
CC(C)CCN(C)Cc1ccc(-c2ccccc2)cc1	-28%[172 µM]	0%[70.6 µM]	?	i
O=C(C1CCCC1)N1CCC(c2nc(-c3ccc4nc[nH]c4c3)no2)CC1	?	-15%	-42%	i
CN(C)[S+](=O)([O-])c1ccc2c(c1)OCCN(Cc1ccccc1Cl)C2	?	-30%[70.6 µM]	56µM*	i
Cc1nc(N2CCC(NC(=O)c3ccccn3)CC2)cc(C(F)(F)F)n1	?	?	?	i
Cc1cc(C)n(CCC(=O)NCC2CCN(c3cc(-c4ccc(Cl)cc4)[nH]n3)CC2)n1	35µM*	-20%	32µM*	i
COC(=O)CNC(=O)c1cc(-c2ccccc2C(F)(F)F)nc2c1cnn2C	i	nt	-16%	nt
O=C(N[C@@H]1CN(C(=O)c2ccsc2)C[C@H]1CO)c1ccccc1	1%	nt	-8%	nt
COc1cc(NC(=O)NC[C@H]2O[C@@H](CO)[C@@H](O)[C@@H]2N(C)Cc2ccccc2)cc(OC)c1	-10%	0%	-13%	i
Cc1nc(C)c(C(=O)N2CCC[C@H](n3c(=O)n(Cc4ccccc4)c4cccnc43)C2)s1	40µM*	-8%	-14%	i
CNC(=O)c1c(-c2cnn(C)c2NCCc2ccccc2)noc1C	?	4%[70.6 µM]	-13%[138 µM]	i
CC1=C[C@@H](CN2CCN(c3ccccn3)CC2)[C@H](C(C)C)C[C@H]1Cc1nnc(C)o1	?	7%[70.6 µM]	?	i
O=C(NCc1ccccc1)c1ccc2nnc(-c3cc(C(F)(F)F)cc(C(F)(F)F)c3)n2c1	40µM*	nt	?	nt
CCN(Cc1ccncc1)C(=O)c1cc(-c2cnn(CC)c2)nc2cc(C)ccc12	?	-11%	2.8µM*	?
COc1cccc(CNC(=O)C2CCCN2Cc2ccc(-c3cccc(OC)c3)cc2)c1 (stereo not drawn)	?	nt	35µM*	nt
Cc1c(-c2ccccc2F)[nH]c2ccc(CNS(=O)(=O)C3CC3)cc12	35µM*	?	?	?
CCOC(=O)c1cc2cc(NC(=O)C3=CC(C)(C)Oc4ccc(OC)cc43)ccc2o1	45µM*	nt	?	nt
CC(C)c1noc(-c2cccn3c(CNC(=O)c4cc(F)ccc4Cl)nnc23)n1	-23%	-2%	i	i
COc1ccc(-c2ccccc2NC(=O)C2CCCN(Cc3ccccc3O)C2)cc1 (stereo not drawn)	25µM*	0%	?	i
Cc1ccc(-c2noc([C@@H]3C[C@H](NC(=O)Nc4ccc(Cl)cc4)CN3C)n2)cc1	-43%[172 µM]	-12%[70.6 µM]	-32%[174 µM]	i
O[C@@H]1C[C@@H](c2nc(-c3ccc(F)cc3)no2)N(CC2CCCCC2)C1	-24%[172 µM]	0%[70.6 µM]	-17%[174 µM]	?
COc1ccc(-c2cccc(C(=O)N3CCC(NC(=O)c4ccccc4OC)CC3)c2)nn1	28µM*	nt	-19%	nt
